Env fusion inh: inhibitors of HIV-1 Env-driven cell-cell fusion, primary screen, HeLa-JRFL effector, CEM21 target cells, luciferase; inhibition, % at 12.3 µM; 1.1% of 360,000 active;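 active means mean replicate inhibition score of at least 50 and every replicate individually at or above 50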;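 further: 0% = plate neutral controls and 100% = maraviroc near 300 nM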
PAX8 reporter: inhibitors of PAX8-driven TPO luciferase reporter, primary screen, RMG-I cells, single concentration. SteadyGlo, 24 h. 1.2% of 360,000 active. inhibition, % at 12.6 µM;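 active means mean replicate inhibition at least 60% with every replicate also reaching 60%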;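 further: luciferase light reporting Pax8 driven TPO promoter activity; plate controls were median of neutral control wells for no effect and mitoxantrone controls for full effect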
EWS-Fli inh: EWS/Fli-driven NR0B1 reporter inhibitors, primary screen, A673 cells, NR0B1 luciferase, luminescence, MLPCN library. viability-normalised. inhibition, % at 12.6 µM. 0.67% of 350,000 active. AID 651661, 2012;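 active means mean inhibition of at least 50% after viability correction, with every replicate also passing that limit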;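 further: firefly luciferase signal divided by Alamar Blue viability fluorescence both relative to DMSO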
C2C12 statin: suppressors of statin myotoxicity in C2C12 myotubes, primary screen, cell-based, single point, plate reader | C2C12 myotubes + simvastatin, ATP luminescence, 48 h; scaled: DMSO 0, geranylgeraniol control 100 | rescue of ATP level, % at 7.49 µM | 0.78% of 330,000 active;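 active means mean ATP rescue above about 67%, or every replicate alone reaching that limit, limit read from the data, passing the limit was not always enough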;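 further: myotubes were challenged with 10 µM simvastatin during compound exposure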
GSIS activator: GLuc luminescence reporter in INS-1E cells, primary screen for activators of glucose-dependent secretion of insulin; activation, % at 16.6 µM; AID 743287, 2014; INS-1E GLuc reporter insulin secretion, 2-3 h; 0.61% of 370,000 active;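 active means lowest replicate activation of at least 40%, so every replicate reaches that level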;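 further: 0% = median of neutral control wells and 100% = median of IBMX positive control wells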
miR-122 sensor: miR-122 Renilla sensor signal increase in Huh7, primary screen, miR-122 inhibitor project, cell-based, single point, plate reader. Huh7 miR-122 Renilla luciferase sensor, 48 h; neutral wells = 0, positive control = 100. activation (reporter increase), % at 12.5 µM. 0.3% of 340,000 active;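 active means mean replicate activation score at least 90 and every replicate individually at or above 90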;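 further: higher luciferase means less miR-122 activity so hits act as miR-122 inhibitors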
The depositor's hits bear a star; nt = not tested or not shown; ! = repeats disagree; [ ] = dose if it differs, or a comment. This is a sample that favours compounds with a hit; in the whole collection about 3.1% have one here.

SMILES	Env fusion inh	PAX8 reporter	EWS-Fli inh	C2C12 statin	GSIS activator	miR-122 sensor
Cc1ccc(S(=O)(=O)n2c(N)nc3ccccc32)cc1	3	13	3	0	nt	-1
OCCNc1nc(-c2ccccc2)c2cc(Cl)ccc2n1	-18	-8	8	1	48*	-3
O=C(CSc1nc2ccccc2c(=O)n1Cc1ccco1)c1ccc(F)cc1	58*	nt	nt	11	nt	5
O=C(CC1C(=O)NCCN1Cc1cccc(F)c1)NC1CCCCC1 (configuration not stated)	91*	nt	-5	-4	nt	-4
CN1C/C(=C/c2ccncc2)C(=O)/C(=C/c2ccncc2)C1	-22	-18	56*	-4	10	0
COc1ccc(C2=Nn3c(nnc3-c3ccccc3F)SC2)cc1OCC1CC1	-22	50	56*	-29	79*	-14
O=C(O)CC1SC(=Nc2ccccc2)N(c2ccccc2)C1=O (configuration not stated)	nt	nt	nt	115*	nt	-4
Cc1cccc(N(C)c2cc(-c3ccc(F)cc3)nc3ccnn23)c1	63*	12	1	10	nt	-5
COc1ccc(CN(C)C[C@@H]2OCCCC[C@@H](C)Oc3ccc(NC(=O)c4ccccc4)cc3C(=O)N([C@@H](C)CO)C[C@@H]2C)cc1	-21[16.7 µM]	4	-3	nt	-22	1[16.7 µM]
CC(C)(C)OC(=O)N1CCc2onc(-c3ccc(Br)cc3)c2C1=O	72*	-45	-37	7	-10	-4
C[C@H]1CN([C@@H](C)CO)C(=O)c2cc(NC(=O)CCCCCC(=O)Nc3ccccc3N)ccc2O[C@H]1CN(C)S(=O)(=O)c1cn(C)cn1	nt	nt	-9	31	7	-2[16.7 µM]
CO[C@@H]1CN(C)C(=O)c2cc(NC(=O)C3CC3)ccc2OC[C@@H](C)N(CC2CCOCC2)C[C@H]1C	nt	-4	5	4	5	nt
C[C@@H]1CN([C@@H](C)CO)C(=O)c2cc(C#CC3CCCC3)cnc2O[C@H]1CN(C)Cc1ccncc1	6[16.7 µM]	-8	7	-7	-8	6[16.7 µM]
C[C@@H]1CCCCO[C@@H](CN(C)CC2CCCCC2)[C@H](C)CN([C@H](C)CO)C(=O)c2cc(NC(=O)c3ccccc3)ccc2O1	67*[16.7 µM]	14	12	nt	-5	-15[16.7 µM]
Cc1ccc(S(=O)(=O)N(C)C[C@@H]2Oc3ncc(Br)cc3C(=O)N([C@@H](C)CO)C[C@@H]2C)cc1	58*[16.7 µM]	8	-7	7	-4	3[16.7 µM]
C[C@@H]1CCCCO[C@@H](CN(C)S(=O)(=O)c2ccc(Cl)cc2)[C@H](C)CN([C@H](C)CO)C(=O)c2cc(NS(=O)(=O)c3ccccc3)ccc2O1	24[16.7 µM]	24	24	3	-9	-14[16.7 µM]
COc1ccc(C(=O)CSc2ccc(-c3ccccc3)nn2)cc1	-28	15	nt	nt	5	-5
CCC[C@@H](CN[C@@H](CNC)C(C)C)NCCCCc1ccccc1	-2	14	12	-72	-40	-9
CC1CCCC(C)N1C(=O)C1CC(c2ccc(F)cc2)=NO1 (configuration not stated)	1	nt	nt	92*	-10	-1
CCOC(=O)N1CCN(S(=O)(=O)c2cc(OCC)ccc2OCC)CC1	5	nt	nt	29	nt	143*
